CD11b adhes enh: increases human CD11b/CD18 adhesion to fibrinogen; P05107+P11215; K562 CD11b/CD18 adhesion to fibrinogen, ATPlite luminescence; activation, % at 10 µM; hit rate 0.07% among 93,000; AID 1499;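 active = 10 µM primary screen giving 50% or more activity, confirmed by 40% or more on retest at that dose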
CYP2C19 act: cytochrome P450 2C19 (human) activation | activation factor at 5 µM | 96,000 tested, under 10 active | recombinant CYP2C19, luciferin-H EGE luminescence; stronger effect = higher value; 0 = fully inhibited enzyme, 1 = untreated enzyme;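 active = activation factor of at least 2 at 5 µM in the primary screen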
CYP2C19 inhib: blocks human cytochrome P450 2C19; inhibition, % at 5 µM; hit rate 21% among 96,000; P33261; AID 778; CYP2C19 Supersomes, luciferin-H EGE luminescence, 30 min;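 active = CYP2C19 inhibition above a set limit at 5 µM in the primary screen, cut at about 50% in these data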
CD11b adhes inh: blocks human CD11b/CD18 adhesion to fibrinogen; P05107+P11215; K562 CD11b/CD18 adhesion to fibrinogen, ATPlite luminescence; Mn2+ added to activate the integrin; inhibition, % at 10 µM; hit rate 0.54% among 93,000;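 active = primary inhibition of 50% or more at 10 µM, then 40% or more on retest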
CYP2C9 act: CYP2C9 (human) activation; hit rate 1.4% among 96,000; recombinant CYP2C9, luciferin-H conversion, luminescence; stronger effect = higher value; factor 1 = untreated enzyme, 0 = blocked; activation factor at 5 µM; AID 1024; P11712;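 active = activation factor of 2 or more for CYP2C9 at a 5 µM dose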
CYP2C9 inh: human CYP2C9 inhibition. P11712. CYP2C9 Supersomes, luciferin-H conversion, luminescence. inhibition, % at 5 µM. hit rate 20% among 96,000. AID 777;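 active = blocking of liver enzyme CYP2C9 beyond about 50% at 5 µM, limit read from the data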
Numbers stand for hits; i = inactive; nt = no result given. An excerpt weighted towards active compounds, which were near 28% of everything screened.

SMILES | CD11b adhes enh | CYP2C19 act | CYP2C19 inhib | CD11b adhes inh | CYP2C9 act | CYP2C9 inh
CSc1nc(Sc2ccc(Cl)cc2)c2ccccc2n1 | nt | i | i | nt | i | i
CCOC(=O)C1=C(C)NC(C)=C(C(=O)OCC)C1 | i | i | i | i | i | i
COc1cc(OC)cc(C(=O)N2CCN(Cc3cccc(F)c3)CC2)c1 | i | i | 98 | i | i | i
CCN1CCCc2cc(CN(CCN3CCOCC3)C(=O)Nc3ccc(C)c(C)c3)ccc21 | i | i | 56.7 | i | i | i
CSc1nc2ccc(S(=O)(=O)N3CCCCC3)cc2s1 | i | i | i | i | i | i
NC(=O)C1(N2CCCCC2)CCN(C(=O)NC23CC4CC(CC(C4)C2)C3)CC1 | i | i | i | i | i | 56
CCN(CC(=O)NCc1ccc(F)cc1)CC(O)COCc1cccc(OC)c1 (configuration not stated) | i | i | 67 | i | i | 67
COCCn1nnnc1CN1C2CCCC1CC(NC(C)=O)C2 (configuration not stated) | i | i | i | i | i | i
Cc1ccc(C)c(Cn2c(=O)n(CCC(=O)NCc3ccco3)c(=O)c3ccccc32)c1 | i | i | i | i | i | i
COCc1cc(=O)[nH]c(Sc2c(-c3ccccc3)c3ccc(Cl)cc3[nH]c2=O)n1 | i | nt | nt | i | nt | nt
N#Cc1ccccc1NC(=O)c1ccc(-c2ccccc2Cl)o1 | i | i | i | i | i | i
O=C(NCc1cccnc1)NC1(C(F)(F)F)Oc2ccccc2O1 | i | i | 90.4 | i | i | i
C=CCn1c(=O)c2ccccc2n2c(SCc3nc4ccccc4s3)nnc12 | i | i | 62.2 | i | i | i
COc1cc2c(cc1NC(=O)COC(=O)Cn1cnc3ccccc31)oc1ccccc12 | i | i | i | i | i | 60.7
O=C(NCCN1CCOCC1)c1ccc2c(c1)N(Cc1ccccc1)CCS2 | i | i | 54 | i | i | 63
Cc1ccc(CSc2nc3c(c(=O)[nH]c(=O)n3C)n2CCC(C)C)cc1 | i | i | 61.1 | i | i | 74.7
CCOC(=O)CNC(=O)CSc1nc(N(C)C)nc(N2CCOCC2)n1 | i | i | 83.5 | i | i | i
O=C(CSc1nnc(-c2ccco2)o1)NC1CC2CCC1C2 (configuration not stated) | i | i | 56 | i | i | i
CCN(CC)C(=O)CSc1nc2ccccc2c(=O)n1CCC(=O)NCc1ccc(F)cc1 | i | i | 57 | i | i | 92
COc1ccc(CCN2C(=O)c3cccc4c(C(=O)N5CCCCC5)ccc(c34)C2=O)cc1OC | i | nt | nt | i | nt | nt
COC(=O)c1ccc(CSc2nc3ccccc3c(=O)n2Cc2ccco2)o1 | i | i | 97 | i | i | 100
COCCCNC(=O)C(F)(F)C(F)(F)C(=O)NCCCOC | i | i | i | i | i | i
Cc1cccc(NC(=S)c2nc3ccccc3s2)c1 | i | i | i | i | i | i
O=C(COc1ccc(-c2nnco2)cc1)N1CCN(S(=O)(=O)c2ccccc2)CC1 | i | i | 84.0 | i | i | 67.0
O=C(NCC1COc2ccccc2O1)Nc1ccccc1F (configuration not stated) | i | i | 96 | i | i | 85
Cc1ccc(/C=N/NC(=O)CNC(=O)Cc2ccccc2)o1 | i | nt | nt | i | nt | nt
COc1ccccc1NC(=O)COc1ccccc1 | i | i | i | i | i | i
CC(C)(C)C(=O)N1CCN(c2c(Cl)cccc2[N+](=O)[O-])CC1 | i | i | 65 | i | i | 85
O=C(NCC1CCS(=O)(=O)C1)Oc1ccccc1 (configuration not stated) | i | i | i | i | i | i
C=CCn1c(=O)c2ccccc2n2c(SCC(N)=O)nnc12 | nt | i | i | nt | i | i

Source: PubChem (Sanford-Burnham Center for Chemical Genomics)
